The text below walks through data of PubChem BioAssay AID504904 (The Scripps Research Institute Molecular Screening Center, 2011).

The list shows a part of the results. A number with no mark means an inactive call. Active and inactive are the calls of the source. No stated cut-off is given here; in the data, active means activation above about 18%; inactive means the rest.

For the experiment, the target named is Mu-type opioid receptor (Homo sapiens) + Delta-type opioid receptor (Homo sapiens) (UniProt P35372+P41143). Kind of experiment: agonists of MOR-DOR heterodimerization, confirmation, cell-based, luminescence (AID 504904).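 Further: 0% = vehicle-treated cells and 100% = reference agonist.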 To be noted: cells, luminescence complementation, at 9.3 µM, hits give high values.
Chain of Mu-type opioid receptor (Homo sapiens) + Delta-type opioid receptor (Homo sapiens) (P35372 whole entry, looked up): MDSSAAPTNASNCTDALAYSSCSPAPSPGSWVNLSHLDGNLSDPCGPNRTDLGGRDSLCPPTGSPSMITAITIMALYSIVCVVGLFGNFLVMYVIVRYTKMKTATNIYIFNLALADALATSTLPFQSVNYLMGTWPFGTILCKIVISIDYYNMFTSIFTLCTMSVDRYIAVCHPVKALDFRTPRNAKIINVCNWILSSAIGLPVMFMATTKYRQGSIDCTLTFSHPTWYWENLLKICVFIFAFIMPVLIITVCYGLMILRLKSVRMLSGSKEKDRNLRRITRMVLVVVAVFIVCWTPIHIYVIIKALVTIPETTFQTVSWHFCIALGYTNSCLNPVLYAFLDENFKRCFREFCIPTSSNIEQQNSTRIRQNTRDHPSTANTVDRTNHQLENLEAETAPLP
Chain of Mu-type opioid receptor (Homo sapiens) + Delta-type opioid receptor (Homo sapiens) (P41143 whole entry, looked up): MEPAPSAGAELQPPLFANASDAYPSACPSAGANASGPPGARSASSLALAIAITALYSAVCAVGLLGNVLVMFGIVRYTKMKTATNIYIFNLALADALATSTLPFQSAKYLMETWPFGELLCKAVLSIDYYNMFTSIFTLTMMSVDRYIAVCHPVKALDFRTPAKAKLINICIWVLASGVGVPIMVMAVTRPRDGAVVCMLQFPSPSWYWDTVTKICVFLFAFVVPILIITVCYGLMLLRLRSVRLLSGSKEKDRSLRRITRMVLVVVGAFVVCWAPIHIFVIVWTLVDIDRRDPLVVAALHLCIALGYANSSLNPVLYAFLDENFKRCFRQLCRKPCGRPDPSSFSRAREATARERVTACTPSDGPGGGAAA
With `COC1C(O)C(C)OC(OC2CCC3(C=O)C(CCC4C3CCC3(C)C(C5=CC(=O)OC5)CCC43O)C2)C1O` (centres undefined), the activation is 51.8% (active).

`CCOC(=O)C1(CCc2ccccc2)CCN(Cc2ccco2)CC1`: the activation was 41.4% (active).

In the case of `C[C@]12CC[C@H](O)C[C@H]1CC[C@@H]1C2CC[C@]2(C)[C@@H](C3=CC(=O)OC3)[C@@H](O)C[C@]12O` (some centres undefined), the activation was -3.86%.

Turning to `CCC1(C)CC(CCNCc2ccc(N(C)C)cc2)(c2ccc(F)cc2)CCO1` (centres undefined), the activation is 137% (active).
